Results on 16 molecules are retold here after ChEMBL document CHEMBL1961873, “Compounds: GSK PKIS; Assays: Nanosyn kinase panel” (2012).

Assay [1] concerns the target Ribosomal protein S6 kinase alpha-6 (Homo sapiens) (UniProt Q9UK32). The following applies: at 1 µM.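 Also: each value is a mean inhibition of RSK4 from a GSK PKIS panel screen.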
Assay [2] addresses T1, Serine/threonine-protein kinase Sgk1 (Homo sapiens) (UniProt O00141).
T1 sequence (whole entry): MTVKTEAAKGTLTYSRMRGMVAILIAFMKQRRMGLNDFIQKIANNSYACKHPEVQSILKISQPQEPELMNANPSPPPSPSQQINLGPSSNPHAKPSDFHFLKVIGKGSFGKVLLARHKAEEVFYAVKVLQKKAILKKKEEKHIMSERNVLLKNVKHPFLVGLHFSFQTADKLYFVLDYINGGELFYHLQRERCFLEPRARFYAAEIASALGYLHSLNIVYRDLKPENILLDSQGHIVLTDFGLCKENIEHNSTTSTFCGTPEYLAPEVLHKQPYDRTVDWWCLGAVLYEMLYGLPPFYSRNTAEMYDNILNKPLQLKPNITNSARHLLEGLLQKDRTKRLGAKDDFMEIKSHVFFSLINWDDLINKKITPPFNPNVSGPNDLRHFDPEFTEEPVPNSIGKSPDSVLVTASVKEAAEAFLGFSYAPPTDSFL
To be noted: at 0.1 µM.

Assay [3] has as its target T1, Serine/threonine-protein kinase Sgk1 (Homo sapiens). The following applies: at 1 µM.
Assay [4] concerns the target T2, Serine/threonine-protein kinase Sgk2 (Homo sapiens) (UniProt Q9HBY8).
T2 sequence (whole entry): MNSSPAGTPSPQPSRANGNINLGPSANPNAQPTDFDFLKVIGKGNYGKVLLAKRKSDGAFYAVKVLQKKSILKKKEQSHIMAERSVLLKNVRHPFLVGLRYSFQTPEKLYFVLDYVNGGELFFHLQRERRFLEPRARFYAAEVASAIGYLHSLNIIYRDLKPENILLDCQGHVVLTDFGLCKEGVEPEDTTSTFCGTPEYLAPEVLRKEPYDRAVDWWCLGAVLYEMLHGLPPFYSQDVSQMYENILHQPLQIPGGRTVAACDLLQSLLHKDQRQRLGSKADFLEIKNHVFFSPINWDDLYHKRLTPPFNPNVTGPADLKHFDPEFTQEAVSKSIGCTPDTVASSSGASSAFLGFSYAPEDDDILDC
To be noted: at 0.1 µM.

Assay [5] deals with T2, Serine/threonine-protein kinase Sgk2 (Homo sapiens). The following applies: at 1 µM.
In assay [6] the target is T3, Serine/threonine-protein kinase Sgk3 (Homo sapiens) (UniProt Q96BR1).
T3 sequence (whole entry): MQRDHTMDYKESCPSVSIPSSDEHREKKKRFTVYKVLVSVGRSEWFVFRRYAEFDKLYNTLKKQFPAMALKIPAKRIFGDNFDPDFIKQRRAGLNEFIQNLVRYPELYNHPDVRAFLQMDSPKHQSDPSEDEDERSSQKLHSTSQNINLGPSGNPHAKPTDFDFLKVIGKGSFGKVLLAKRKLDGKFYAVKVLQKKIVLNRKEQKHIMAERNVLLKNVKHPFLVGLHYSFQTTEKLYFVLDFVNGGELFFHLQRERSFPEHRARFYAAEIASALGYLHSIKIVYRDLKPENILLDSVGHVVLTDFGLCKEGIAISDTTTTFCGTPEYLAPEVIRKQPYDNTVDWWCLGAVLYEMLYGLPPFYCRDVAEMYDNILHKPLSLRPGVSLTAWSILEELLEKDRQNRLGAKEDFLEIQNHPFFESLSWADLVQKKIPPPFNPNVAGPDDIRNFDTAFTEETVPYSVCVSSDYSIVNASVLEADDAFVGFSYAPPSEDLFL
The following applies: at 0.1 µM.

Assay [7] addresses T3, Serine/threonine-protein kinase Sgk3 (Homo sapiens). The following applies: at 1 µM.
The target in assay [8] is 5'-AMP-activated protein kinase catalytic subunit alpha-1 (Homo sapiens) (UniProt Q13131). To be noted: at 0.1 µM.
Assay [9] has the same target. The following applies: at 1 µM.
In assay [10] the target is 5'-AMP-activated protein kinase catalytic subunit alpha-2 (Homo sapiens) (UniProt P54646). To be noted: at 0.1 µM.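 Also: mean inhibition measured on the AMPK complex of alpha2, beta1 and gamma1 subunits.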
Chain of 5'-AMP-activated protein kinase catalytic subunit alpha-2 (Homo sapiens) (P54646 whole entry, looked up): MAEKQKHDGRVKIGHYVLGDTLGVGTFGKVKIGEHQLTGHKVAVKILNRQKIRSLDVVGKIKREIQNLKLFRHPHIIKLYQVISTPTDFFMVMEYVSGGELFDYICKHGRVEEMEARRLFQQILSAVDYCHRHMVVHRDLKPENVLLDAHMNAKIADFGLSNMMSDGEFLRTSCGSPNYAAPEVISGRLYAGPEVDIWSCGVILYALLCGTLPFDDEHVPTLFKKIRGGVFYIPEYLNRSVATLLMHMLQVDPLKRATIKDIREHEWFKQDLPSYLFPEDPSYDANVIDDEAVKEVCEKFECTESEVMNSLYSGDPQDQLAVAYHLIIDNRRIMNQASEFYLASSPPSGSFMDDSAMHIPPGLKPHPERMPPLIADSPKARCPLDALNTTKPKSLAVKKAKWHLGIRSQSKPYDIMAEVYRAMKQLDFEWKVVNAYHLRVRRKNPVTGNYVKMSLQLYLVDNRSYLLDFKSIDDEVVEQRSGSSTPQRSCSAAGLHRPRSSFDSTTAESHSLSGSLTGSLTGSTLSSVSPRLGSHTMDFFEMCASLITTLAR

Chain of 5'-AMP-activated protein kinase catalytic subunit alpha-1 (Homo sapiens) (Q13131 whole entry, looked up): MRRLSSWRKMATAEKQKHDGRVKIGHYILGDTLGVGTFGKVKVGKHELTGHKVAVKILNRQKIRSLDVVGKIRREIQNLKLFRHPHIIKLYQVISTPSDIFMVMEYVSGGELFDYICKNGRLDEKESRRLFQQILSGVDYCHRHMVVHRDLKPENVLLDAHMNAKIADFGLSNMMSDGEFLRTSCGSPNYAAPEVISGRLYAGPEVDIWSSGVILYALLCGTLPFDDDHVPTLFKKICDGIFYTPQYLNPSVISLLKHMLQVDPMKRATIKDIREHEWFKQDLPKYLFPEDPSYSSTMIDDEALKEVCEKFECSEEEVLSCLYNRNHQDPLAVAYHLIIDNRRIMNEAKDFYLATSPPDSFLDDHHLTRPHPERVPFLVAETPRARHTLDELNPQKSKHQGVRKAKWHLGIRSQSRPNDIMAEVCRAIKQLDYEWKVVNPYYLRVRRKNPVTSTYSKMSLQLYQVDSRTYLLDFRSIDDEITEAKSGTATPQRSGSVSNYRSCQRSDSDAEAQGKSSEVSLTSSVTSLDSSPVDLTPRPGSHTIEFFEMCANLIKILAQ
Chain of Ribosomal protein S6 kinase alpha-6 (Homo sapiens) (Q9UK32 whole entry): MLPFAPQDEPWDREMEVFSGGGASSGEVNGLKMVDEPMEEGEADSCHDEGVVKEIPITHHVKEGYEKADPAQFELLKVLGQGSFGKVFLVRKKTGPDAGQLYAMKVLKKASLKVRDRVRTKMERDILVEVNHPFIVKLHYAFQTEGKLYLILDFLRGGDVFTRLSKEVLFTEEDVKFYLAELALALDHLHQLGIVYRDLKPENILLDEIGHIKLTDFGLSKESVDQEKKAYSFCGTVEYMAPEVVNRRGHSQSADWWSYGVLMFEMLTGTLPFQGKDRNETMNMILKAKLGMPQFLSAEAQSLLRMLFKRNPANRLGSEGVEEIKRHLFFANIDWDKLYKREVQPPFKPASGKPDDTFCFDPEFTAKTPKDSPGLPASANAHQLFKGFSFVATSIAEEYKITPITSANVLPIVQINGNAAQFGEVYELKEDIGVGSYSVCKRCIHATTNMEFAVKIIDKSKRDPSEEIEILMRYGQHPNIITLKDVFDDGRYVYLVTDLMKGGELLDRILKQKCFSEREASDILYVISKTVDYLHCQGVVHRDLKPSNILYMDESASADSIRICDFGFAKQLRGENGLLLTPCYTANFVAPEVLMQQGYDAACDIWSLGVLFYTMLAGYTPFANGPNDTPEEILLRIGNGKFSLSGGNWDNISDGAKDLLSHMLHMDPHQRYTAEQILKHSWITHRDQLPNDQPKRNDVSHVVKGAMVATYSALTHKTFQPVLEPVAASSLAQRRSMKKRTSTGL

As for `Fc1cccc(COc2ccc(Nc3ncnc4sc(-c5cccs5)cc34)cc2Cl)c1`, the inhibition in [1] was 0.4%; in [2], 1.05%; in assay [3] it was 0.86%; in assay [4] it was 0.37%; in [5] it was 0.66%; in assay [6], 0.04%. The inhibition in assay [7] was -0.58%; in assay [8], 0.51%; in [9], 0.48%; in assay [10], 2.89%.
With `Nc1ncnc2occ(-c3ccc(NC(=O)Nc4cc(C(F)(F)F)cc(C(F)(F)F)c4)cc3)c12`, the inhibition in assay [1] is 5.35%; in assay [2] it was -0.37%; in assay [3], 1.38%; in assay [4], 2.27%; in assay [5] it was 2.02%; in assay [6] it was 0.27%. For the same molecule, the inhibition was -0.52% in assay [7], 1.68% in assay [8], 0.27% in assay [9] and -0.39% in [10].
With `Cc1nn(C)c2cc(N(C)c3ccnc(Nc4cccc(S(N)(=O)=O)c4)n3)ccc12`, the inhibition in assay [1] is 6.01%; in assay [2], 3.21%; in [3], 3.89%; in [4], -0.4%; in assay [5], 5.81%; in assay [6] it was 3.28%. In addition, the inhibition in assay [7] was 6.89%; in assay [8], 1.01%; in assay [9], 1.93%; in assay [10] it was 2.68%.
For `CCc1cccc(NC(=O)Nc2ccc(Oc3ccc4nc(NC(=O)OC)[nH]c4c3)cc2)c1`, the inhibition is 1.25% in assay [1]; 0.38% in assay [2]; 1.59% in [3]; 3.74% in assay [4]; -0.81% in assay [5]; 5.12% in [6]. For the same molecule, the inhibition was 3.61% in [7], 1.46% in assay [8], 0.41% in [9] and -5.13% in assay [10].
Regarding `COC(=O)Nc1nc2cc(Oc3ccc(NC(=O)Nc4cccc(C(=O)O)c4)cc3)ccc2[nH]1`, the inhibition in assay [1] is 1.45%; in [2] it was 1.3%; in assay [3], 1.96%; in assay [4], 1.67%; in assay [5], 1.89%; in [6], -2.29%. The inhibition is 2.6% in assay [7], 1.04% in assay [8], 4.37% in assay [9] and -4.37% in [10].
As for `Fc1cccc(COc2ccc(Nc3ncnc4cc(-c5ccc[nH]5)sc34)cc2Cl)c1`, the inhibition in [1] is 2.27%; in [2] it was 1.92%; in assay [3], 3.96%; in assay [4], -0.18%; in [5] it was 5.58%; in [6], 0.1%. The inhibition in assay [7] was 4.46%; in assay [8] it was 1.8%; in assay [9], 0.98%; in assay [10] it was 3.81%.
Regarding `CCn1c(-c2nonc2N)nc2c(N3CCCC3)nccc21`, the inhibition in assay [1] was -0.13%; in assay [2] it was 0.28%; in [3] it was -1.03%; in [4], -2.98%; in [5], 2.83%; in [6], -0.79%. Also, the inhibition was -0.02% in assay [7], -0.36% in assay [8], 0.11% in [9] and -8% in assay [10].
For `COc1ccc(-c2nn3ncccc3c2-c2ccnc(Nc3ccc(Cl)c(C(F)(F)F)c3)n2)cc1`, the inhibition in assay [1] was 0.85%; in [2], 1.68%; in [3], 4.61%; in [4], -2.66%; in [5], 0.76%; in assay [6], 2.3%. Further, the inhibition in [7] amounted to 2.89%; in assay [8], 2.31%; in assay [9], 2.56%; in assay [10] it was 0.17%.
Turning to `CS(=O)(=O)CCNCc1ccc(-c2ccc3ncnc(Nc4ccc(OCc5cccc(F)c5)c(C(F)(F)F)c4)c3c2)o1`, the inhibition in [1] worked out at 0.81%; in assay [2], 3.21%; in [3], 3.35%; in assay [4], 1.66%; in assay [5], 2.48%; in [6], 3.28%. In addition, the inhibition in assay [7] was determined as 4.67%; in assay [8], 2.01%; in assay [9] it was 3.32%; in [10], 3.2%.
In the case of `CCn1c(-c2nonc2N)nc2cncc(C(=O)N3CCNCC3)c21`, the inhibition in assay [1] turned out to be 2.55%; in [2], 1.92%; in assay [3], 4.77%; in assay [4], 3.56%; in assay [5], 4.56%; in assay [6], 5.25%. For the same molecule, the inhibition in assay [7] came out at 6.39%; in assay [8], 3.24%; in [9], 4.88%; in [10], 8.15%.
For the molecule `CN1CCC(C(=O)Nc2n[nH]c3nnc(-c4ccccc4)cc23)CC1`, the inhibition in [1] came to 1.86%; in assay [2] it was 3.01%; in assay [3] it was 6.62%; in [4], 4.36%; in assay [5] it was 3.52%; in [6], 2.89%. Moreover, the inhibition in [7] was found to be 5.04%; in assay [8], 5.95%; in assay [9], 5.95%; in assay [10] it was 4.12%.
In the case of `Cc1cccc(-c2n[nH]cc2-c2ccc3ncccc3n2)n1`, the inhibition is 1.71% in assay [1]; 0.86% in assay [2]; 1.34% in [3]; 0.23% in assay [4]; 0.54% in assay [5]; 0.78% in assay [6]. For the same molecule, the inhibition in assay [7] was -0.02%; in assay [8] it was 1.82%; in assay [9], 0.12%; in [10] it was 0.85%.
Consider `O=C1NC(=O)C(c2ccc(Cl)cc2)=C1Nc1ccc(Cl)c(C(=O)O)c1`, for which the inhibition in assay [1] was -1.03%; in assay [2], 1.08%; in assay [3], -1.96%; in assay [4] it was -3.55%; in assay [5] it was -0.77%; in assay [6], -1.08%. Besides, the inhibition is -4.32% in [7], -0.6% in assay [8], -0.54% in [9] and 0.26% in [10].
For `c1cnn2ncc(-c3ccnc(Nc4ccc5c(c4)OCCO5)n3)c2c1`, the inhibition in assay [1] was determined as 9.17%; in assay [2] it was 2.25%; in assay [3] it was 7.34%; in [4], 6.82%; in [5], 1.72%; in [6], 2.27%. Further, the inhibition in [7] is -0.29%; in assay [8], 4.61%; in [9] it was 11.6%; in assay [10], 1.53%.
Consider `CCN1CCC(CC(=O)Nc2n[nH]c3nc(-c4cccs4)c(Br)cc23)CC1`, for which the inhibition was 1.64% in assay [1]; -1.12% in [2]; -1.95% in [3]; -5.07% in assay [4]; -0.81% in assay [5]; -2.7% in assay [6]. In addition, the inhibition in [7] is -2.06%; in assay [8], -0.96%; in [9], 4.08%; in assay [10] it was 3.33%.
Consider `COc1ccc(-c2coc3ncnc(N)c23)cc1`, for which the inhibition in [1] is 2.17%; in assay [2], 2.68%; in [3] it was 1.67%; in assay [4] it was -1.21%; in assay [5], -0.41%; in assay [6], 2.69%. Further, the inhibition in assay [7] turned out to be 2.97%; in assay [8], 2.92%; in assay [9], 3.4%; in assay [10], 4.54%.
